Values joined by “and” are separate entries in the source; they are usually repeats but may differ in a detail not shown here. Identical values can stand only once. Inconclusive results are not listed. The source holds several records for some structures; these can differ, active in one and inactive in another. Active and inactive are the calls of the source. Unless noted, the call rests on the fitted dose curve; in most records, active means well fitted curve in the direction sought with a large enough effect in the repeat runs; inconclusive means weak or mixed curves; inactive means no such curve, though single readings can be large; an effect the other way counts as inactive or inconclusive.
Columns and labels:
[1] = qHTS assay to identify small molecule antagonists of the thyroid receptor (TR) signaling pathway - cell viability counter screen (AID 743064); further: nearly all actives have a fitted effect of over 50% in size; further: potency means the concentration at half of the fitted maximal effect
How it was run: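 In-well cytotoxicity read by CellTiter-Fluor (30 min, 37 C) following 23.5 h exposure of GH3 cells bearing a TRE-luciferase sensor. Compounds were added alongside 1 nM (final) T3 to drive TR transactivation.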

[2] = qHTS assay to identify small molecule antagonists of the thyroid receptor (TR) signaling pathway (AID 743065); further: nearly all actives have a fitted effect of over 55% in size; further: potency means the concentration at half of the fitted maximal effect
How it was run: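 Antagonism measured as loss of luciferase signal in GH3 cells stably carrying a TRE-luciferase reporter, co-treated with compound and T3 (1 nM final) for 23.5 h at 37 C. Viability was read in the same well by CellTiter-Fluor.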

[3] = biological target: Estrogen receptor (Homo sapiens) (UniProt P03372); assay: qHTS assay to identify small molecule antagonists of the estrogen receptor alpha (ER-alpha) signaling pathway (AID 743069; active means well fitted curve in the direction sought with a large enough effect in the signal ratio in the repeat runs, not every such curve was filed as active; the % refers to the signal ratio)
Sequence of Estrogen receptor (Homo sapiens) (P03372 whole entry, looked up): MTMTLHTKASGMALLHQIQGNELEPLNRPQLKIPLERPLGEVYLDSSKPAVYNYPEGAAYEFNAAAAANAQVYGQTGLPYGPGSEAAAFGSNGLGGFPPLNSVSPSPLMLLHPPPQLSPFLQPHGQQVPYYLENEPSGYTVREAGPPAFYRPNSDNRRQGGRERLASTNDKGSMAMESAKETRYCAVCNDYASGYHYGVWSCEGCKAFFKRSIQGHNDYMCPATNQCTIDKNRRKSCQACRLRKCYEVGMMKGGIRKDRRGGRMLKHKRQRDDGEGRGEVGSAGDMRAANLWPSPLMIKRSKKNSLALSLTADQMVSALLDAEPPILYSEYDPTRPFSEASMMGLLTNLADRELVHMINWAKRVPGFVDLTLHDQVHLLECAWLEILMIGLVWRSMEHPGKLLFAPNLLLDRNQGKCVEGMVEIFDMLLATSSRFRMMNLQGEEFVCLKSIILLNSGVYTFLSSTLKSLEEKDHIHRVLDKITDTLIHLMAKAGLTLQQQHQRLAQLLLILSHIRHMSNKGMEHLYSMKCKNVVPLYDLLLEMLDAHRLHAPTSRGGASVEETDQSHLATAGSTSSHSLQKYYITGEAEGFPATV
How it was run: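 Compound effects are measured against 17beta-estradiol stimulation in HEK293 cells with a UAS-controlled beta-lactamase reporter for ER-alpha. Exposure lasts 18 hr at 37C; LiveBLAzer B/G FRET substrate follows for 2 hr at room temperature.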

[4] = biological target: Estrogen receptor (Homo sapiens) (UniProt P03372); assay: qHTS assay to identify small molecule agonists of the estrogen receptor alpha (ER-alpha) signaling pathway (AID 743075; calls by dose curve)
[5] = qHTS assay to identify small molecule antagonists of the estrogen receptor alpha (ER-alpha) signaling pathway using the BG1 cell line - cell viability counter screen (AID 743081);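 further: compound given together with 17beta-estradiol as the ER stimulus; nearly all actives have a fitted effect of over 45% in size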; further: potency means the concentration at half of the fitted maximal effect
[6] = qHTS assay to identify small molecule that activate the aryl hydrocarbon receptor (AhR) signaling pathway - cell viability counter screen (AID 743086);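 further: HepG2 liver cells carrying the AhR DRE luciferase reporter; series mostly up to about 70 µM; nearly all actives have a fitted effect of over 45% in size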
How it was run: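 Cytotoxicity counter screen: CellTiter-Fluor signal (30 min, 37 C) in 4000 HepG2 cells/well carrying the DRE-luciferase reporter, following 24 h compound exposure at 37 C.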

[7] = qHTS assay to identify small molecule antagonists of the peroxisome proliferator-activated receptor gamma (PPARg) signaling pathway - cell viability counter screen (AID 743194); further: nearly all actives have a fitted effect of over 55% in size; further: potency means the concentration at half of the fitted maximal effect
How it was run: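 Viability was measured as CellTiter-Glo luminescence in GeneBLAzer PPARg UAS-bla HEK293H cells. These cells had been exposed 17 h at 37 C to compounds together with rosiglitazone at 50 nM final, with the beta-lactamase readout taken in the same wells.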

[8] = qHTS assay for small molecule agonists of the antioxidant response element (ARE) signaling pathway - cell viability counter screen (AID 743203; calls by dose curve; further: nearly all actives have a fitted effect of over 55% in size; further: potency means the concentration at half of the fitted maximal effect)
How it was run: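 CellSensor ARE-bla HepG2 cells, 2,000 per well, rested 5 hrs at 37C/5% CO2, then exposed to compound in DMSO for 16 hrs; viability read as CellTiter-Glo luminescence after 30 min at room temperature, in the reporter wells.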

[9] = qHTS assay for small molecule activators of the heat shock response signaling pathway - cell viability counter screen (AID 743209); further: nearly all actives have a fitted effect of over 50% in size; further: potency means the concentration at half of the fitted maximal effect
How it was run: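 CellSensor HSE-bla HeLa cells, plated overnight at 37 C/5% CO2, were exposed to compounds in DMSO for 5 h at 37 C. Viability was then read in the same wells by CellTiter-Glo luminescence after 30 min at room temperature.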

[10] = test system: thyroid hormone receptor (rat, GH3 cells); assay: qHTS assay to identify small molecule agonists of the thyroid receptor (TR) signaling pathway (AID 743066; calls by dose curve)
[11] = qHTS assay to identify small molecule antagonists of the estrogen receptor alpha (ER-alpha) signaling pathway - cell viability counter screen (AID 743074; calls by dose curve;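 further: HEK293 cells carrying ER-alpha-UAS-bla reporter stimulated with 17beta-estradiol; nearly all actives have a fitted effect of over 45% in size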)
[12] = biological target: Estrogen receptor (Homo sapiens) (UniProt P03372); assay: qHTS assay to identify small molecule agonists of the estrogen receptor alpha (ER-alpha) signaling pathway using the BG1 cell line (AID 743079); further: nearly all actives have a fitted effect of over 20% in size
Aromatase (Homo sapiens) = Aromatase (Homo sapiens) (UniProt P11511); assay: qHTS assay to identify aromatase inhibitors (AID 743083); further: nearly all actives have a fitted effect of over 55% in size; further: potency means the concentration at half of the fitted maximal effect
Sequence of Aromatase (Homo sapiens) (P11511 whole entry, looked up): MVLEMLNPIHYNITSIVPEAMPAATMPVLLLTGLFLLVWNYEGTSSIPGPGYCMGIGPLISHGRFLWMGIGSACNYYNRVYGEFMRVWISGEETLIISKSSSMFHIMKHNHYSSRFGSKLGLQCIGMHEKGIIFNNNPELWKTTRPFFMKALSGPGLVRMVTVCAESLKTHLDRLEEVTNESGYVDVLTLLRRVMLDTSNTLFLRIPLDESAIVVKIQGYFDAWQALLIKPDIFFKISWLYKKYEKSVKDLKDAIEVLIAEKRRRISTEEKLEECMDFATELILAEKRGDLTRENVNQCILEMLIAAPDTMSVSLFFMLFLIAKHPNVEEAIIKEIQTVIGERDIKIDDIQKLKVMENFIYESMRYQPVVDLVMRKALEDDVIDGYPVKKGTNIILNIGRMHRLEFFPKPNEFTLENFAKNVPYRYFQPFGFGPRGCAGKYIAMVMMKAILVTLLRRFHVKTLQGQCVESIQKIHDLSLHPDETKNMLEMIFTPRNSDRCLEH

[13] = qHTS assay to identify aromatase inhibitors - cell viability counter screen (AID 743084); further: potency means the concentration at half of the fitted maximal effect
[14] = biological target: Aryl hydrocarbon receptor (Homo sapiens) (UniProt P35869); assay: qHTS assay to identify small molecule that activate the aryl hydrocarbon receptor (AhR) signaling pathway (AID 743085); further: nearly all actives have a fitted effect of over 15% in size; further: potency means the concentration at half of the fitted maximal effect;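 on activation: HG2L7.5c1 human HepG2 liver cells with stably integrated DRE-driven firefly reporter; series mostly up to about 70 µM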
Sequence of Aryl hydrocarbon receptor (Homo sapiens) (P35869 whole entry, looked up): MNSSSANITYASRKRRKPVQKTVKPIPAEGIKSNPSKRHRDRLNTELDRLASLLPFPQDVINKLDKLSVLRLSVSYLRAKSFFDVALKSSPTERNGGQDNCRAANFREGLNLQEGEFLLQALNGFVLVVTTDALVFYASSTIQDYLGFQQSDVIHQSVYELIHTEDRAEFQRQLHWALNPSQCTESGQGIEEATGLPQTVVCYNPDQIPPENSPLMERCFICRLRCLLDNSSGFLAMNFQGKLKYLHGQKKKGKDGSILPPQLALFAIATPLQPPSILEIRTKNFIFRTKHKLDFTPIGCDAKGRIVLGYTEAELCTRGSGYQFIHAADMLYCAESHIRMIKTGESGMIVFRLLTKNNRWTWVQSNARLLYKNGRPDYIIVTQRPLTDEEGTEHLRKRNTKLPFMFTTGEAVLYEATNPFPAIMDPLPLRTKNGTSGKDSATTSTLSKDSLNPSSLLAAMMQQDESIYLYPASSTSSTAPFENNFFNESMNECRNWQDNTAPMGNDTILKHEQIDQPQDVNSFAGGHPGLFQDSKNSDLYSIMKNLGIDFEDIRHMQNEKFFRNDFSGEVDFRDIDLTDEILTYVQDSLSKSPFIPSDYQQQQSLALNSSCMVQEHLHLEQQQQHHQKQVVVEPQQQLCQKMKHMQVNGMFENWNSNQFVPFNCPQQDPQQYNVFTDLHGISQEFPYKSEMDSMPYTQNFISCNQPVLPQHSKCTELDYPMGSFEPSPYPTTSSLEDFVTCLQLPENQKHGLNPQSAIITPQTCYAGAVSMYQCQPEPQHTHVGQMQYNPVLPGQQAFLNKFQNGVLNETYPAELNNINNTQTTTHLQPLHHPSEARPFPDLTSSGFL
How it was run: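 Luminescence (ONE-Glo) from a dioxin-responsive-element luciferase reporter in HG2L7.5c1 HepG2 cells after 24 hr compound exposure at 37C; viability measured by CellTiter-Fluor fluorescence beforehand.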

[15] = biological target: Peroxisome proliferator-activated receptor gamma (Homo sapiens) (UniProt P37231); assay: qHTS assay to identify small molecule antagonists of the peroxisome proliferator-activated receptor gamma (PPARg) signaling pathway (AID 743191; calls by dose curve; further: series mostly up to about 63 µM; nearly all actives have a fitted effect of over 30% in size)
Sequence of Peroxisome proliferator-activated receptor gamma (Homo sapiens) (P37231 whole entry, looked up): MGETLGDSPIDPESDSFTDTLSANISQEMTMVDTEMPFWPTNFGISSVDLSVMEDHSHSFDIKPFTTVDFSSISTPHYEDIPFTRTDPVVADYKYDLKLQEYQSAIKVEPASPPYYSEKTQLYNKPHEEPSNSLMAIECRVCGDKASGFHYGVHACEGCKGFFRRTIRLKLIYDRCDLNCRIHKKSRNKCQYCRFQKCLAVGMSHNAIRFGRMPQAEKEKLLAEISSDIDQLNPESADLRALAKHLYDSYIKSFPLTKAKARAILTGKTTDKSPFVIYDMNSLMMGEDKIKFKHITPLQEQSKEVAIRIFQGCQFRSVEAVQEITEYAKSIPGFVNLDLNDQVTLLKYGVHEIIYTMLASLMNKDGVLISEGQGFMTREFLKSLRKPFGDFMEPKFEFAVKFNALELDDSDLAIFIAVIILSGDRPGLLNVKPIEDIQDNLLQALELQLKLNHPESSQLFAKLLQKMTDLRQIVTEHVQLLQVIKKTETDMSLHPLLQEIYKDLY
How it was run: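 Beta-lactamase reporter under UAS control in HEK293H PPARg-bla cells; compound treatment 17 h at 37C. Read-out: fluorescence intensity after 1 h room-temperature incubation with LiveBLAzer B/G FRET substrate.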

[16] = qHTS assay for small molecule agonists of the antioxidant response element (ARE) signaling pathway (AID 743202; active means well fitted activation curve with a large enough effect in the signal ratio in the repeat runs, not every such curve was filed as active; the % refers to the signal ratio; further: potency means the concentration at half of the fitted maximal effect)
How it was run: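 An ARE-responsive beta-lactamase gene stably integrated in HepG2 cells serves as reporter. After 5 h plating and 16 h compound incubation at 37 C, fluorescence of the B/G FRET substrate was measured.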

[17] = qHTS assay for small molecule activators of the heat shock response signaling pathway (AID 743210; active means well fitted activation curve with a large enough effect in the signal ratio in the repeat runs, with a control signal flat, not every such curve was filed as active; the % refers to the signal ratio;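 further: HeLa cells with beta-lactamase reporter driven by heat shock elements; series mostly up to about 63 µM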)
How it was run: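 In HSE-bla HeLa cells, 5 h compound incubation (37 C) precedes addition of LiveBLAzer B/G substrate; after 2.5 h at room temperature, fluorescence intensity indicates reporter induction.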

[18] = qHTS assay to identify small molecule antagonists of the estrogen receptor alpha (ER-alpha) signaling pathway using the BG1 cell line (AID 743080; calls by dose curve;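 further: BG1 cells stimulated with 17beta-estradiol alongside compound; series mostly up to about 70 µM; nearly all actives have a fitted effect of over 25% in size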)
How it was run: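 BG1-Luc-4E2 cells (endogenous full-length ER-alpha, stable 4×ERE-luciferase) were starved 5 days in phenol-red-free medium with 10% charcoal-stripped FBS, plated 24 h, then given compound plus 17beta-estradiol for 21.5 h at 37 C; ONE-Glo luminescence read after 30 min.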

[19] = biological target: Peroxisome proliferator-activated receptor gamma (Homo sapiens) (UniProt P37231); assay: qHTS assay to identify small molecule agonists of the peroxisome proliferator-activated receptor gamma (PPARg) signaling pathway (AID 743094; active means well fitted activation curve with a large enough effect in the signal ratio in the repeat runs, not every such curve was filed as active; the % refers to the signal ratio)
How it was run: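 GeneBLAzer PPARg UAS-bla HEK293H cells carrying a stably integrated beta-lactamase reporter were pre-incubated 5 h at 37C, then exposed to compounds in DMSO for 17 h at 37C; LiveBLAzer B/G FRET substrate was added for 1 h at room temperature and fluorescence read.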

Measured: Potency

c1ccc(C(O[C@@H]2CCCN(CCc3ccc4c(c3)OCO4)C2)c2ccccc2)cc1
active: [1] 24.3 µM | [2] 30.6 µM | [8] 61.1 µM
inactive: [3] | [4] | [5] | [6] | [7] | [9]

Cc1ccc(N/N=c2\c(=O)cc/c(=N\Nc3ccc(S(=O)(=O)O)cc3)c2=O)c(C)c1
active: [1] 61.1 µM | [5] 54.5 µM | [13] 27.3 µM | [14] 8.63 µM
inactive: [10] | [3] | [11] | [4] | [12] | Aromatase (Homo sapiens) | [15] | [7] | [16] | [8] | [17]

CN1CCC[C@@H]1CCO[C@](C)(c1ccccc1)c1ccc(Cl)cc1
inactive: [11] | [5] | [14] | [9] | [17]
active: [1] 23.7 µM | [2] 26.6 µM | [8] 29.8 µM

COCCOc1cc2cc(C(=O)NC3CCN(C(C)C)CC3)n(CC(=O)Nc3ccc(Cl)cn3)c2cn1
inactive: [10] | [11] | [5] | Aromatase (Homo sapiens) | [13] | [6] | [7] | [16] | [8]
active: [1] 60.4 µM | [14] 48 µM

Cc1cc(-c2ccc(N=Nc3cc(S(=O)(=O)O)c4ccccc4c3N)c(C)c2)ccc1N=Nc1cc(S(=O)(=O)O)c2ccccc2c1N
inactive: [10] | [13] | [14] | [6] | [8] | [9] | [17]
active: [1] 61.4 µM | [2] 27.4 µM | [5] 30.8 µM | [16] 12.3 µM

CC(C)(C)c1ccc(C(O)CCCN2CCC(C(O)(c3ccccc3)c3ccccc3)CC2)cc1 (stereo not given)
inactive and 5.96 µM (active): [1]
active: [7] 13.3 µM | [8] 11.9 µM | [9] 21.1 µM
inactive: [10] | [3] | [11] | [4] | [12] | [18] | [5] | [13] | [14] | [6] | [19]
inactive and 29.8 µM (active): Aromatase (Homo sapiens)

CC(C)OC(=O)C(O)(CC(=O)O)CC(=O)O
inactive: [1] | [2] | [3] | [11] | [4] | [12] | [5] | Aromatase (Homo sapiens) | [13] | [14] | [6] | [15] | [16] | [9] | [17]
